Results: PubChem BioAssay AID1619 (SRMLSC, 2009)
The campaign covered roughly 220,000 compounds. About 830 (0.38%) were called active.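 How the source made its calls: active means compound inhibiting the enzyme by more than half at any dose during confirmatory dose-response retesting; inconclusive means strong single-dose inhibitors picked by rank but not retested; inactive means the rest.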 Not all results are given here. Potency and affinity values are given separately.

target: Leucine aminopeptidase (Plasmodium falciparum (isolate 3D7)) (UniProt Q8IL11); experiment: P. falciparum M17LAP inhibitors, primary screen, biochemical, fluorogenic H-Leu-NHMec substrate, 1536-well (AID 1619); conditions: recombinant M17LAP, H-Leu-NHMec fluorogenic kinetic assay; at 30 µM; stronger effect = higher value;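 further: plate controls were full reaction with DMSO carrier for no effect and no enzyme background for full effect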
Sequence (Q8IL11 whole entry, looked up): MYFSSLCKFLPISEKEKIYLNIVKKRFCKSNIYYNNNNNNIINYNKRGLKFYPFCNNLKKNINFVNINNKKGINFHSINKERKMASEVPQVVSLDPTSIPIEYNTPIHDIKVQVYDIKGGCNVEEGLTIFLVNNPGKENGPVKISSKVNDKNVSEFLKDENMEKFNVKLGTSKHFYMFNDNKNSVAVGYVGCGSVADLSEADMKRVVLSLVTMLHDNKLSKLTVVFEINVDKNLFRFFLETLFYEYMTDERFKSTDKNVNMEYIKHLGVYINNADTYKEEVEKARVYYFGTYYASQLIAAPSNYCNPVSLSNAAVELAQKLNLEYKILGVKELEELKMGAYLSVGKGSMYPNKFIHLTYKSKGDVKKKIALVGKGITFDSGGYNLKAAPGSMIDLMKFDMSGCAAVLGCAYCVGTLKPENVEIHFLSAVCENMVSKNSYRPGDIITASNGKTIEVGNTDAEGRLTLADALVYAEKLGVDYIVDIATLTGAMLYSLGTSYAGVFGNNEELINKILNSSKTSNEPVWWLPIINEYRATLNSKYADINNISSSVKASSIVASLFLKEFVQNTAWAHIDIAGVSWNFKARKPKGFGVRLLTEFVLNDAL

inhibition, inactive:
CCN(CC)C(=O)CSc1nnc(-c2ccc(S(=O)(=O)N3CCCC3)cc2)o1 -8.97%, CCOC(=O)C1=NNC2C(=O)N(Cc3ccccc3)C(=O)C12 (centres undefined) 5.31%, COC(=O)C1=C(C)N(c2ccc(OC)cc2)C(C)=C(C(=O)OC)C1c1ccc(OC)cc1 -14.2%, Cc1nc2ccccc2c2c1C(=O)NC2=O -0.48%, CCOC(=O)C1CCN(c2cc(=O)n(C3CCCCC3)c(=O)[nH]2)CC1 7.51%, CS(=O)(=O)N(CC(=O)Nc1ccc(S(=O)(=O)N2CCOCC2)cc1)c1ccccc1Cl 12.3%, COc1ccccc1Cn1[nH]nnc1=S 5.05%, COc1ccc([C@H]2[C@H](C(=O)OC(C)(C)C)N3N=Cc4ccccc4C3C23C(=O)c2ccccc2C3=O)c(OC)c1 (some centres undefined) 34.9%, COc1ccc([C@H]2[C@H](C(=O)OC(C)(C)C)N3N=Cc4ccccc4C3C23C(=O)c2ccccc2C3=O)cc1OC (some centres undefined) 21.8%, CC(C)CCn1nnnc1C(c1ccc(N(C)C)cc1)N1CCN(C(=O)c2ccco2)CC1 (centres undefined) 8.08%, COC(=O)c1cc(NC(=O)C2CC2)cc(C(=O)OC)c1 4.68%, O=C(O)c1ccc(NC(=O)C2CC=CCC2C(=O)O)cc1 (centres undefined) 2.25%, O=C(NNC(=O)C1CC1c1ccccc1)Nc1cccc(Cl)c1 (centres undefined) -2.69%, CC1=C(C)CC(C(=O)NNC(=O)c2cccc(Cl)c2)C(C(=O)O)C1 (centres undefined) 27.5%, COC(=O)c1cc(C)sc1NC(=O)C1CC=CCC1C(=O)O (centres undefined) 36.3%, O=C(O)C1CC=CCC1C(=O)Nc1cccnc1 (centres undefined) 20.5%, O=C(O)C1CC=CCC1C(=O)NNc1ccccc1 (centres undefined) 1.11%, O=C(CCSc1ccccc1)NC1CCCCCC1 2.59%, COc1ccc(C(=O)NCCCCCC(=O)N/N=C/c2ccco2)cc1OC -1.79%, C=CCn1c(-c2ccc(OC)c(OC)c2)n[nH]c1=S 13.8%, COc1ccc(S(=O)(=O)Nc2ccc3c(c2)OCO3)cc1 -4.98%, COc1ccccc1NC(=S)NCCSc1ccc(Cl)cc1 -3.97%, O=C(Nc1nccs1)c1ccc(S(=O)(=O)N2CCOCC2)cc1 7.17%, CCCC1=C(C(=O)OCC)C(c2ccncc2)n2ncnc2N1 (centres undefined) 5.84%, CC1=CC(C#N)(C#N)C(C#N)(C#N)C(c2ccccc2)N1 (centres undefined) -40.9%, O=C(Nc1cccc([N+](=O)[O-])c1)C1C2CC/C=C\CCC21 (centres undefined) 0.68%, O=C(Nc1nccs1)c1ccc(NC(=O)c2ccco2)cc1 9.18%, O=C(O)C1C2C=CC(C2)C1C(=O)Nc1cccc(F)c1 (centres undefined) 23.1%, O=C(O)C1CC=CCC1C(=O)Nc1cccc([N+](=O)[O-])c1 (centres undefined) 14.2%, O=C(O)C1CCCCC1C(=O)Nc1nccs1 (centres undefined) 15.9%, O=C(O)C1CCCCC1C(=O)NCCc1cccc(Cl)c1 (centres undefined) 75%, O=C(O)C1CC=CCC1C(=O)Nc1cccc(C(=O)N2CCCCC2)c1 (centres undefined) 40.8%, O=C(O)C1CC=CCC1C(=O)NCCc1ccccc1 (centres undefined) 42%, O=C(Nc1nc(-c2ccccc2)cs1)C1c2ccccc2Oc2ccccc21 1.51%, Cc1ccc(Cn2c(=O)cc(C(=O)O)c3ccccc32)cc1 -52.6%, CC(C)CC(=O)N1CCN(S(C)(=O)=O)CC1 9.33%, CCCc1cc(C(=O)N2CCN(S(=O)(=O)c3ccc(OC)c(OC)c3)CC2)cs1 -3.16%, COc1ccc(Cl)cc1C(=O)N(Cc1nc(-c2cccc(C)c2)no1)C(C)C -1.6%, CC(C)(C)c1ccc(C(=O)Nc2ccc(O)c3c(=O)cc(-c4cccc(Cl)c4)oc23)cc1 0.21%, Cc1nnc(-c2cnn(C)c2N)n1CCCN(C)C -1.24%, Cc1ccccc1N1CCN(C(=O)CN2C(=O)c3ccccc3C2=O)CC1 -9.93%, O=C(Nc1ccc2nsnc2c1)c1cccs1 6.9%, Cc1ccc(S(=O)(=O)Oc2ccccc2/C=N/Nc2ccc(C(=O)O)cc2)cc1 28%, CC(=O)CC(C)(C)Nc1nc2ccc([N+](=O)[O-])cc2o1 13.3%, COC(=O)c1ccc(C)c(NS(=O)(=O)c2ccc(C)c([N+](=O)[O-])c2)c1 1.7%, O=C1C2CCCN2C(c2ccc(F)cc2)N1c1nccs1 (centres undefined) 0.99%, Cc1cc(C)cc(Oc2ccc(NC(=O)C3CC=CCC3C(=O)O)cc2)c1 (centres undefined) 5.05%, Cc1cccc(Oc2ccc(NC(=O)C3CC=CCC3C(=O)O)cc2)c1 (centres undefined) 2.18%, Cc1cccc(-n2c(CNC(=O)c3ccc(S(=O)(=O)N(C)C)cc3)nnc2SCC(=O)Nc2ccc(F)cc2)c1 -5.07%, COc1cccc(CNc2nc3nc(C)cc(=O)n3[nH]2)c1 -3.52%, CC(C)(C)c1ccc(OC(=O)CN2C(=O)C3C4CCC(C4)C3C2=O)cc1 (centres undefined) -0.46%, Cc1ccc(SCC(=O)Nc2ccccc2C(=O)O)cc1 -12.3%, CC(=O)Nc1cccc(C(=O)Nc2ccccc2C(=O)O)c1 4.74%, Cc1cnc2c(C(=O)O)cnn2c1 13.5%, CCOC(=O)c1cnc2c([N+](=O)[O-])cnn2c1C 12.8%, O=C(O)c1cc2ncc(-c3[nH]ncc3[N+](=O)[O-])cn2n1 15.3%, Cc1c(C(=O)O)cnc2c([N+](=O)[O-])cnn12 12.2%, Cc1ccc(NC(=O)/C(Cl)=C/c2ccccc2)cc1C 0.91%, Cc1ccc(S(=O)(=O)N2CCN(c3ccc([N+](=O)[O-])c(NCCN4CCOCC4)c3)CC2)cc1 3.35%, CC(=O)Nc1nc(C)c(Oc2ccc(Cl)cc2Cl)c(=O)[nH]1 7.16%, Cc1sc(NC(=O)C2C3CCC(O3)C2C(=O)O)nc1-c1ccc(CC(C)C)cc1 (centres undefined) 6.67%, CC(C)OC(=O)c1cc(NC(=O)C2C3CCC(O3)C2C(=O)O)cc(C(=O)OC(C)C)c1 (centres undefined) 2.91%, O=C(O)C1C2CCC(O2)C1C(=O)NCc1ccc(Cl)cc1 (centres undefined) 2.78%, Cc1sc(NC(=O)c2cc3ccccc3oc2=O)c(C(=O)OC(C)C)c1-c1ccccc1 5.06%, O=C(c1cccc(C(F)(F)F)c1)N1CCc2c([nH]c3ccccc23)C1C(F)(F)F (centres undefined) -3.58%, Cc1cc(C)n(C2CC(=O)N(c3cccc(Cl)c3)C2=O)n1 (centres undefined) 10.2%, CCOc1cc(/C=N/n2cnnc2)ccc1OS(=O)(=O)c1ccc(C)cc1 -1.56%, O=C(NCCCN1CCCC1=O)c1cc(NS(=O)(=O)c2ccc(F)cc2)cc(NS(=O)(=O)c2ccc(F)cc2)c1 22.7%, O=C(CSc1ncnc2nc[nH]c12)Nc1ccccc1C(F)(F)F 12%, Cc1cccc(NC(=O)CSc2ncnc3nc[nH]c23)c1 56.5%, O=C(CSc1ncnc2nc[nH]c12)Nc1ccc(Br)cc1Cl 9.25%, Cc1cccc(NC(=O)CSc2ncnc3nc[nH]c23)c1C 43.9%, O=C(O)COc1cccc(NC(=O)C2CCCO2)c1 (centres undefined) 5.81%, C=CCn1c(O)c(N=Nc2nc3ccccc3c(=O)n2-c2ccccc2)c2ccccc21 -2.79%, O=C(CCCO)N/N=C/c1ccccc1[N+](=O)[O-] 8.09%, O=C(CSc1nc(O)c(-c2ccccc2)c(=O)[nH]1)N1CCOCC1 12.3%, CCOc1ccc(N2C(=O)C3Sc4[nH]c(=O)sc4C(c4ccc(OC)c(OC)c4)C3C2=O)cc1 (centres undefined) -5.76%, Cc1ccc(C)c(NC(=O)C2CC3c4ccccc4C2c2ccccc23)c1 (centres undefined) -1.72%, Cc1cc(NC(=O)C2CC=CCC2C(=O)O)no1 (centres undefined) 41.7%, O=C(O)C1CC=C(Cl)CC1C(=O)NCc1ccccc1 (centres undefined) 36.4%, O=C(O)C1CC=CCC1C(=O)Nc1ccccc1C(=O)N1CCN(c2ccc(F)cc2)CC1 (centres undefined) 23.1%, Cc1ccccc1NC(=O)C1CC(Cl)=CCC1C(=O)O (centres undefined) 43.5%, Cc1ccc(N2CCN(C(=O)c3ccccc3NC(=O)C3CC=CCC3C(=O)O)CC2)cc1 (centres undefined) 49.9%, O=C(NCCN1CCN(c2cccc(Cl)c2)CC1)C1CCCN(S(=O)(=O)c2cnc[nH]2)C1 (centres undefined) -4.03%, NC(=O)CN1CCN(c2ccccc2F)CC1 4.96%, C/C(=N/NC(=O)c1cn(-c2cccc(C)n2)cn1)c1ccc(C)cc1 -2.51%, CCOC(=O)c1ccc(-n2c(CN(CC)CC)nc3ccc([N+](=O)[O-])cc3c2=O)cc1 2.23%, Brc1cc2[nH]cnc2c2ccccc12 4.81%, Cn1c(N)c(C(=O)COc2ccc(C#N)cc2)c(=O)n(C)c1=O 7.75%, O=c1c(N2CCOCC2)coc2ccccc12 9.22%, CCCCc1sc(-c2c(C#N)c(N)nc3c2CCCCC3)cc1[N+](=O)[O-] 1.41%, O=C(CN1C(=O)C2C3C=CC(C4CC34)C2C1=O)Nc1cccc2ncccc12 (centres undefined) 6.24%, O=C(CN1C(=O)C2C3C=CC(C4CC34)C2C1=O)NCc1ccco1 (centres undefined) 1.4%, CCOc1ccc(-n2c(Cc3cc(=O)[nH]c(=O)[nH]3)nnc2SCc2cccnc2)cc1 6.43%
